IDE act: human IDE activators in live cells, primary screen, fluorescence polarization, HEK cells, FAbeta-B substrate; FAbeta-B cleavage; 0% vehicle, 100% cell-free pure enzyme wells; Insulin-degrading enzyme (Homo sapiens), P14735; 0.073% of 340,000 active; AID 493087, 2011; activation, % at 5.96 µM;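 active = activation above the mean of all tested compounds plus 3 SD, set per screening campaign, cut at about 17% in these data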
Myeloid diff 2: induction of myeloid progenitor differentiation, primary screen, cell-based, flow cytometry, MLPCN library | 1% of 360,000 active | ER-HoxA9 myeloid progenitors, lysozyme-GFP differentiation | calls only at 10 µM | AID 624256, 2012;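 active = normalized GFP-positive differentiation at or above the plate's own cutoff, the solvent-only control mean plus 3 SD; inconclusive = no clear call, values can overlap the other calls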;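 also: cells exposed to compound for four days before flow analysis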
TPT1 inh: Candida albicans TPT1 enzyme inhibitors, primary screen, biochemical, fluorescence polarization | inhibition, % at 5 µM | 0.81% of 300,000 active | recombinant caTPT1, FP RNA substrate dephosphorylation;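 active = inhibition above the mean of all tested compounds plus 3 SD, set per screening campaign, cut at about 24% in these data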;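 also: plate controls were DMSO alone for no effect and ferristatin control at 100 nM for full effect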
CRFBP-R2 agonist: agonists of CRF-BP/CRF-R2 complex, primary screen, cell-based, HEK293, calcium dye fluorescence, uHTS | 0.46% of 350,000 active | CRF-binding protein / CRF receptor 2 complex (human) | AID 588473, 2011 | activation, % at 13.2 µM | calcium dye fluorescence (FLIPR); percent of saturating CRF peptide response;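 active = activation of at least 50%, plus an integration ratio under a set limit after plate pattern correction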;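 also: plate controls were neutral control wells without compound for no effect and CRF at EC100 for full effect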
IDE inh: human IDE inhibitors in live cells, primary screen, fluorescence polarization, HEK cells, FAbetaB substrate; inhibition, % at 5.59 µM; Insulin-degrading enzyme (Homo sapiens), P14735; 0.41% of 320,000 active; FAbetaB cleavage;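 active = percent inhibition above the average of all tested compounds plus 3 SD, set per screening campaign, cut at about 16% in these data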;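 also: IDE supplied by intact live HEK cells; FP after avidin binding of uncleaved biotin substrate so inhibition keeps polarization high; 0% = DMSO wells and 100% = 60 µM reference IDE inhibitor Ii1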
CRFBP-R2 block: antagonists of CRF-BP/CRF-R2 complex, primary screen, cell-based, HEK293, calcium dye fluorescence, uHTS; CRF-induced calcium fluorescence; inhibition, % at 11.8 µM; 0.59% of 350,000 active;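 active = inhibition of the ligand-induced calcium signal above about 50% at the single tested concentration, limit read from the data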
IDE inh confirm: human IDE inhibitors in live cells, confirmation, fluorescence polarization, HEK cells, FAbetaB substrate; FAbetaB cleavage; inhibition, % at 5.59 µM; 51% of 1,200 active; shares compounds with IDE inh;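 active = mean inhibition across triplicate wells above the cutoff set by the earlier primary insulin-degrading enzyme screen, cut at about 16% in these data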;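 also: 0% = DMSO wells and 100% = 60 µM reference IDE inhibitor Ii1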
HEK293 tox: cytotoxicity in HEK cells, cytotoxicity control for IDE inhibitor project, cell-based, luminescence | shares compounds with IDE inh | HEK293 cytotoxicity, ATP luminescence | inhibition, % at 5.59 µM | 28% of 1,200 active | AID 449730, 2010; in the data active = inhibition above about 22%;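 also: 0% = vehicle wells and 100% = reference cytotoxic drug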
The depositor's hits bear a star; i = inactive; ? = inconclusive; · = no result given; + = active, no number. A selection: hits, their analogues and other compounds. The true share with any hit is near 2.6%.

SMILES | IDE act | Myeloid diff 2 | TPT1 inh | CRFBP-R2 agonist | IDE inh | CRFBP-R2 block | IDE inh confirm | HEK293 tox
C(=C\c1ccccc1)/CN1CCN(C(c2ccccc2)c2nnnn2Cc2ccccc2)CC1 (stereo not given) | · | i | · | · | · | · | · | ·
CCN(CC)c1ccc2cc(-c3nc4ccccc4[nH]3)c(=O)oc2c1 | 25* | + | -7 | 227* | 39* | -190 | 26* | 50*
Clc1cc2cccnc2c2ccccc12 | -10 | i | -2 | -1 | 19* | -18 | 13 | 4
CC(=O)Oc1ccc(Cl)cc1/C=C/c1cc(OC(C)=O)c2ccccc2n1 | · | · | 22 | · | 37* | · | 89* | 19
CCN(CC)CCCN1CC(=O)N2[C@@H](Cc3c([nH]c4ccccc34)C2(C)C)C1=O | 1 | i | 0 | -1 | 5 | 2 | · | ·
CC1CCCCN1C(=O)c1cc2ccccc2cc1O (stereo not given) | -1 | ? | -2 | 0 | 0 | -10 | · | ·
COc1cc(/C=C2\SC(=S)N(NC(=O)c3ccncc3)C2=O)ccc1O | -136 | i | 18 | 7 | 81* | -16 | 165* | 6
COc1ccc(C2/C(=C(/O)c3ccc(Br)cc3)C(=O)C(=O)N2C)cc1 (stereo not given) | 4 | i | 2 | 0 | -11 | 11 | · | ·
Cc1oc2cc3oc(=O)c(CCC(=O)N4C[C@H]5C[C@@H](C4)c4cccc(=O)n4C5)c(C)c3cc2c1C | -20 | i | -4 | -1 | 18* | 12 | 9 | 14
O=C(O)c1ccc2c(=O)n3c(nc2c1)/C(=C/c1cccc(Cl)c1Cl)CCCC3 | 1 | i | -3 | 1 | 18* | 22 | 3 | 1
CCc1nc(SCC(=O)Nc2nc3c(s2)CCCC3)c2ccccc2n1 | -30 | i | 0 | 2 | 31* | -7 | 8 | 10
Cn1c(N)c(C(=O)CSc2nc(N)cc(N)n2)c(=O)n(C)c1=O | -32 | i | -1 | -1 | 21* | 2 | 8 | 9
CCCC1NC(=O)c2cc3ccccc3cc2-n2c1nc1ccc(F)cc1c2=O (stereo not given) | · | i | · | 5 | · | -21 | · | ·
CC(C(=O)c1ccc(-c2ccccc2)cc1)[n+]1ccccc1 (stereo not given) | -3 | ? | 4 | 0 | 5 | -13 | · | ·
Cc1ccsc1C(=O)OCC(=O)N(Cc1ccccc1)C(C)C | 2 | i | · | -1 | 16* | 3 | 3 | 12
N#C/C(=C/c1ccc(O)c(O)c1)C(=O)NCc1ccc(Cl)cc1 | -32 | i | 9 | 6 | 24* | -30 | 33* | 9
CCCCCCc1cc2cc(C(=O)Nc3ccccc3)c(=O)oc2cc1O | 0 | ? | -1 | 39 | -2 | -2 | · | ·
Cn1c(CNC(=O)CNC(=O)Cc2ccccc2)cc(=O)n(C)c1=O | 2 | i | -2 | -1 | 7 | 6 | · | ·
CCCCC(=O)Nc1ccc(NC(=O)c2ccc([N+](=O)[O-])cc2)cc1OC | 3 | i | 1 | -1 | 0 | 10 | · | ·
COc1cc(/C=C2\SC(=S)N(CC(=O)O)C2=O)ccc1OC(=O)c1ccco1 | -31 | i | 5 | 0 | 24* | 2 | 107* | 5
Cc1cc[n+](C(C)C(=O)c2ccc(-c3ccccc3)cc2)cc1 (stereo not given) | -16 | i | 2 | 0 | 21* | 0 | 8 | 77*
Cc1ccccc1CN1C(=O)[C@H]2Cc3c([nH]c4ccccc34)C(C)(C)N2C1=O | 4 | i | -1 | 5 | 2 | -16 | · | ·
N#Cc1ccc(CC(C(=O)O)N2Cc3ccccc3C2=O)cc1 (stereo not given) | 6 | i | -3 | 1 | -1 | 7 | · | ·
CC(=O)Oc1c(-c2ccco2)oc2ccccc2c1=O | -95 | i | -3 | 4 | 77* | -14 | 104* | 8

Screening data (PubChem)
